From PubChem BioAssay (EPA / NIEHS)
The source made the active and inactive calls. Rule for the calls: active = hit-call score of the fitted dose curve at least 0.9, where 1 is the maximum; inactive = score below 0.9.

Test: ATG_PPRE_CIS: Attagene CIS-FACTORIAL HepG2 Assay for human Peroxisome Proliferator-activated Response Element (PPRE) (AID 2282958)
Settings: HepG2 PPRE cis-element reporter, Attagene transcription factor profiling; actives raise or lower the signal
Method: ATG_CIS is a cell-based, multiplexed-readout assay that uses HepG2, a human liver cell line, with measurements taken at 24 hours after chemical dosing in a 24-well plate.ATG_PPRE_CIS is one of 52 assay component(s) measured or calculated from the ATG_CIS assay. It is designed to make measurements of mRNA induction, a form of inducible reporter, as detected with fluorescence intensity signals by Reverse transcription polymerase chain reaction (RT-PCR) and Capillary electrophoresis technology.Data from the assay component ATG_PPRE_CIS was analyzed into 1 assay endpoint. This assay endpoint, ATG_PPRE_CIS, was analyzed with bidirectional fitting relative to DMSO as the negative control and baseline of activity. Using a type of inducible reporter, measures of mRNA for gain or loss-of-signal activity can be used to understand the reporter gene at the transcription factor-level as they relate to the gene PPARA and PPARD and PPARG. Furthermore, this assay endpoint can be referred to as a primary readout, because this assay has produced multiple assay endpoints where this one serves a reporter gene function. To generalize the intended target to other relatable targets, this assay endpoint is annotated to the nuclear receptor intended target family, where the subfamily is non-steroidal.
Human liver HepG2 cells are transiently transfected with multiple reporter transcription units (MRTUs) in 6-well plates using FuGene 6 reagent (Roche; 3 ml FuGene/1 mg DNA). The MRTU constructs are regulated by a cis-regulating element (promoter). […] A major difference between the CIS and TRANS system is that in CIS activities of endogenous TFs are measured, whereas the TRANS assay evaluates changes in activities of exogenous, chimeric NR-Gal4 proteins. […] At the end of 24 hour incubation, total RNA was isolated using TriZol reagent (Invitrogen). The isolated RNA is then reverse-transcribed using oligo(dT) primer and Mo-MLV reverse transcriptase (Invitrogen) with DNAse I (Ambion) treatment for 30 min. The one-tenth of the produced cDNA was amplified by PCR using Taq DNA polymerase (Invitrogen) and two reporter sequence-specific primers. The PCR products were fluorescently labeled by primer extension with 6-arboxyfluorescein (6-FAM) 5'-labeled reporter sequence-specific primer (2 min at 95 C, 20 s at 68 C and 10 min at 72 C) and these products were digested with 5U of HpaI (New England Biolabs) for 2h at 37 C. The fragments were purified using Qiaquick PCR columns (Qiagen), analyzed on an ABI 3130xL genetic analyzer (Applied Biosystems) with peak positions identified by using a set of X-rhodamine (ROX)-labeled MapMarker1000 molecular weight standards (BioVentures). The raw capillary electrophoresis data was processed using Attagraph software (Attagene).

SMILES	AC50	outcome
CCC[CH2][Sn]([CH2]CCC)([CH2]CCC)[CH2]CCC	2200 nM (active)	
C=CCCl		inactive
N#CCC#N		inactive
ClCc1ccccc1CCl		inactive
O=C(CCl)NCO		inactive
CCCCCCCCCCCCBr		inactive
CCOC(=O)OC1=C(c2cc(C)ccc2C)C(=O)NC12CCC(OC)CC2 (stereo not given)		inactive
CCCSP(=S)(OCC)Oc1ccc(Cl)cc1Cl (stereo not given)		inactive
ClCCCCl		inactive
C=C(C)[C@@H]1CC=C(C=O)CC1		inactive
C=CC(=O)[O][Sn]([CH2]CCC)([CH2]CCC)[CH2]CCC	6.87 nM (active)	
NC(=O)c1ccc(N)nc1		inactive
N#Cc1ccc(Cl)cc1		inactive
FC(F)OCC(F)(F)C(F)(F)F		inactive
Cc1ccccc1OP(=O)(Oc1ccccc1C)Oc1ccccc1C		inactive
c1cc[c]([Sb]([c]2ccccc2)[c]2ccccc2)cc1		inactive
N#CS		inactive
Cc1ccc2nc3sc(=O)sc3nc2c1		inactive
COC(=O)Nc1cccc(OC(=O)Nc2cccc(C)c2)c1		inactive
CC(=O)CN(CC(C)=O)N=O		inactive

SMILES	AC50	outcome
Brc1ccc(Oc2c(Br)cc(Br)cc2Br)c(Br)c1		inactive
OCCCCO		inactive
Brc1ccc(Br)cc1		inactive
CC(C=O)Cc1ccc2c(c1)OCO2 (stereo not given)		inactive
CC(C)(c1ccccc1)c1cc(-n2nc3ccccc3n2)c(O)c(C(C)(C)c2ccccc2)c1		inactive
Cc1cc(C(F)(C(F)(F)F)C(F)(F)F)ccc1NC(=O)c1cccc(I)c1C(=O)NC(C)(C)CS(C)(=O)=O		inactive
CCCCN(CCCCO)N=O		inactive
Cc1cc(Cl)ccc1N		inactive
CC(=Cc1ccccc1)[N+](=O)[O-]		inactive
OC(Cc1ccccc1Cl)(Cn1[nH]cnc1=S)C1(Cl)CC1 (stereo not given)		inactive
O=C(O)COc1ccc(Cl)cc1		inactive
Cc1cccc(C)c1NC(=O)CN1CCCC1=O		inactive
CCOP(=S)(OCC)SCS(=O)(=O)C(C)(C)C		inactive
CS(=O)(=O)c1ccc(C(=O)C2C(=O)CCCC2=O)c(Cl)c1COCC(F)(F)F		inactive
CCOP(=S)(OCC)Oc1ccc(Cl)cc1Cl		inactive
CNC(=O)N(C)c1nc2ccccc2s1		inactive
CN(C1CCCCC1)C1CCCCC1		inactive
CN(C)c1ccc(N=O)cc1		inactive
CCCCCCCCCCBr		inactive
CC(C)(c1ccc(O)c(-c2ccccc2)c1)c1ccc(O)c(-c2ccccc2)c1		inactive
